Bioassay records: PubChem BioAssay, National Center for Advancing Translational Sciences (NCATS)
FH mod – Identification of activators of human fumarate hydratase by quantitative high-throughput screening; AID 1347055, 2019; FH coupled MDH/diaphorase resazurin fluorescence, 15 min; 54,000 compounds, 0.22% hits; Potency, µM (top dose mostly 79.9 µM), hits mostly inhibitors; Fumarate hydratase, mitochondrial (Homo sapiens), P07954; also: the screen sought activators but most active calls are inhibition curves; nearly all actives have a fitted effect of over 45% in size
GALK inh – qHTS Assay for Inhibitors of Human Galactokinase (GALK): NCGC Sytravon Library Screen; recombinant GALK, Kinase-Glo ATP luminescence, 1 h; Potency, µM (doses to about 57.5 µM), actives largely listed as inhibitors; AID 1347072, 2019; P51570; 44,000 tested, under 10 active
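Luminescent ATP-depletion readout (Kinase-Glo Plus) after 1 h room-temperature incubation of human GALK (5 nM) with galactose 100 µM and ATP 35 µM, pH 8.0 HEPES/Mg2+ buffer; compounds tested in qHTS format.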
PTAP-TSG101 blk – qHTS Validation Assay for Inhibitors of HIV-1 Budding by Blocking the Interaction of PTAP/TSG101: Sytravon Library Screen. Tumor susceptibility gene 101 protein (Homo sapiens), Q99816. Potency, µM (series often up to 115 µM), most hits filed as inhibitors. 44,000 tested, under 10 active. AID 1347069, 2019. Fluorescence polarization, FITC-PTAP peptide/Tsg101, 20 min
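Steps: Tsg101 binding domain (10 uM final) in HEPES pH 7.5/NaCl/Tween 20/EDTA/TCEP; add compound; add FITC-PTAP peptide (50 nM final); incubate 20 min r.t.; read polarization.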
B2AR arrestin ag – qHTS assay of beta-arrestin-biased ligands of beta2-adrenergic receptor: NCGC Sytravon Library Screen. Potency, µM (series often up to 46.1 µM), hits mostly activators. HTLA Tango cells, beta-arrestin recruitment, luciferase luminescence, 18 h. Beta-2 adrenergic receptor (Homo sapiens), P07550. 44,000 tested, under 10 active. AID 1347077, 2019
Target sequence (P07550 whole entry, looked up): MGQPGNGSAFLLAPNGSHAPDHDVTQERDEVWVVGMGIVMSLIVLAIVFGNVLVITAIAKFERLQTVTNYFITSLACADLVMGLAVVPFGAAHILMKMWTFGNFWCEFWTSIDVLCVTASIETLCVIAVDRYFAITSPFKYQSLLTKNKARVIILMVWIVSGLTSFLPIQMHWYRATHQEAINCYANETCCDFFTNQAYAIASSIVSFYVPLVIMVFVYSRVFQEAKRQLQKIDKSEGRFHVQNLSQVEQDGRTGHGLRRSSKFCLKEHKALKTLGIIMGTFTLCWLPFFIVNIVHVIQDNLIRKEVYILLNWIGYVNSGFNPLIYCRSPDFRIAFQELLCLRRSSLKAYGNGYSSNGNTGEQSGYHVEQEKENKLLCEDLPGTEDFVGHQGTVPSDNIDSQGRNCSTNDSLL
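Tango cells (recombinant beta2-AR, beta-arrestin, tTA-driven luciferase), 1500/well in DMEM 1% FBS, treated 18 h at 37 °C with compounds up to 46 µM; luciferin mix added, luminescence read after 15 min; %activity curves fitted and curve-classed.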
NTMT1 inhibitor – Primary qHTS for Inhibitors of N-terminal methyltransferase 1 (NTMT1): MTaseGlo Assay; Potency, µM (series often up to 114 µM), most hits filed as inhibitors; AID 1645870, 2021; 59,000 compounds, 2.5% hits; NTMT1 MTase-Glo SAH luminescence, purified enzyme; also: nearly all actives have a fitted effect of over 65% in size
Target sequence (Q9BV86 whole entry, looked up): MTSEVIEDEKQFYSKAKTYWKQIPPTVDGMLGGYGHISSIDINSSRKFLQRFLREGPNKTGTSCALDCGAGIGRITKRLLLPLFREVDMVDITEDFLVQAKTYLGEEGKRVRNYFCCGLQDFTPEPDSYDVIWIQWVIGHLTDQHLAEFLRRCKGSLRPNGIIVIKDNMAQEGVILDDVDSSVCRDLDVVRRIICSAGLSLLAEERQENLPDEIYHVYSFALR
Hits are given with their value; ! = a repeat was not active; [ ] = another dose, or the depositor's remark. The sample as a whole holds a higher share of hits than the screen did. Calls follow the shape of the dose curve; as a rule, active = well fitted curve in the direction sought with a large enough effect; inconclusive = small, poorly fitted or top-dose-only effect, or another doubt; inactive = no such curve, though single readings can be large; an effect the other way counts as inactive or inconclusive.

`Nc1nc(OC(c2ccc(-c3cccc(F)c3)cc2)C(F)(F)F)cc(-c2ccc(C[C@H](N)C(=O)O)cc2)n1` (stereo not given in full) gave NTMT1 inhibitor inactive.
Screening NS(=O)(=O)c1ccc(Cc2c(-c3cccc(-c4ccccc4)c3)nn(-c3nc(C(=O)O)cs3)c2CC2CC2)cc1 returned NTMT1 inhibitor 44.7µM.
Screening C[N+](C)(CCOc1ccccc1)Cc1cccs1 returned FH mod inactive and NTMT1 inhibitor 14µM.
`Cc1ccc2nc3sc(C(=O)NC4CCCC4)cc3cc2c1` gave NTMT1 inhibitor inactive.
COc1cccc(CN(C(=O)c2oc3cc(C)ccc3c2C)C2CCS(=O)(=O)C2)c1 (stereo not given) was read as FH mod 32µM, GALK inh inactive, PTAP-TSG101 blk inactive, B2AR arrestin ag inconclusive and NTMT1 inhibitor inactive.
For CN(C)c1ccc2nc3ccc(=[N+](C)C)cc-3sc2c1 the results were FH mod inconclusive and NTMT1 inhibitor 31.6µM.
CN1C(N)=N[C@](C)(c2cc(NC(=O)c3ccc(F)cn3)ccc2F)CS1(=O)=O was read as NTMT1 inhibitor inactive.
For NCCS the results were FH mod inactive and NTMT1 inhibitor 32µM.
For COc1cc2nc(C3CC3)nc(N3CCN(c4ccccc4OC)CC3)c2cc1OC the results were FH mod inactive and NTMT1 inhibitor inconclusive.
COc1ccc(CNS(=O)(=O)c2cc3c(cc2Cl)N(C(C)=O)CCO3)cc1 was read as FH mod inactive, GALK inh inactive, PTAP-TSG101 blk 35.5µM, B2AR arrestin ag inactive and NTMT1 inhibitor inactive.
CC(=O)c1ccc(N2CCN(C(=O)CCC(=O)Nc3ccc4nc(N5CCCCC5)cc(C)c4c3)CC2)cc1 was read as FH mod inactive, GALK inh inactive, PTAP-TSG101 blk inactive, B2AR arrestin ag inactive and NTMT1 inhibitor inconclusive.
CC(C)(C)CC(C)(C)c1ccc(OCCOCC[N+](C)(C)Cc2ccccc2)cc1 was read as FH mod inactive and NTMT1 inhibitor inconclusive.
COCCOc1ccc2c(c1)ncn2-c1ccc2cccc(N3CCC(N)CC3)c2n1 was read as FH mod inactive and NTMT1 inhibitor 35µM!.
Screening CC1CCCC(O)CCC/C=C/c2cc(OS(=O)(=O)O)cc(O)c2C(=O)O1 (stereo not given) returned FH mod inactive and NTMT1 inhibitor 12.6µM.
For O=S(=O)(/N=C/c1c(O)ccc2ccccc12)c1cccs1 the results were FH mod 15.8µM and NTMT1 inhibitor inconclusive.
C=C1CC[C@@]2(OC1)O[C@H]1CC3[C@@H]4CC=C5C[C@H](O[C@H]6OC[C@@H](O)C(O)[C@@H]6O[C@@H]6O[C@@H](C)[C@H](O)[C@@H](O[C@@H]7O[C@H](CO)[C@@H](O)[C@H](O)[C@H]7O)[C@H]6O)C[C@@H](O)[C@]5(C)C4CC[C@]3(C)[C@H]1[C@@H]2C (stereo not given in full) was read as FH mod inactive and NTMT1 inhibitor inactive[12.6 µM].
Cc1ccc(C)c(N2CCN(C(=O)c3ccc(NC(=O)c4nsc5ccccc45)cc3)CC2)c1 was read as FH mod inactive, GALK inh inactive, PTAP-TSG101 blk inactive, B2AR arrestin ag inactive and NTMT1 inhibitor inactive.
For Cc1ccc(Cl)cc1NC(=O)c1cccc(NC(=O)N2CCSc3ncccc32)c1 the results were FH mod inactive, GALK inh inactive, PTAP-TSG101 blk inactive, B2AR arrestin ag inactive and NTMT1 inhibitor inactive.
Screening CC(C)CCn1c(CN2CCN(C(=O)C(C)C)CC2)nc2c1c(=O)n(C)c(=O)n2C returned NTMT1 inhibitor inactive.
`COC(=O)C1=C(c2ccccc2)c2ccccc2S(=O)(=O)N1CC(=O)Nc1cccc(C(C)=O)c1` gave FH mod inconclusive, GALK inh inactive, PTAP-TSG101 blk inactive, B2AR arrestin ag inactive and NTMT1 inhibitor 79µM.
For COc1ccc(N2CCN(C(=O)Nc3ccc(Cl)cc3)CC2)cc1 the results were FH mod inactive, GALK inh inactive, PTAP-TSG101 blk inactive, B2AR arrestin ag inactive and NTMT1 inhibitor inactive.
Screening Cn1nnnc1Sc1ncnc2scc(-c3ccc4c(c3)OCO4)c12 returned NTMT1 inhibitor 89.1µM.
`Cc1ccc(CNS(=O)(=O)c2cc3c(cc2Cl)NC(=O)CO3)o1` gave FH mod inactive, GALK inh inconclusive, PTAP-TSG101 blk inactive, B2AR arrestin ag inactive and NTMT1 inhibitor 89.1µM.
`COc1cc2c(NC3CCN(C(C)C)CC3)nc(N3CCC(F)(F)CC3)nc2cc1OCCCN1CCCC1` gave FH mod inactive and NTMT1 inhibitor inactive.
`Cc1cc(C)cc(NC(=O)N2CCC(N3CCCCC3)CC2)c1` gave FH mod inactive, GALK inh inactive, PTAP-TSG101 blk inactive, B2AR arrestin ag inactive and NTMT1 inhibitor 89.1µM.
CC1CCC/C=C/C(=O)c2c(O)cc(O)cc2CC(=O)O1 (stereo not given) was read as FH mod inactive and NTMT1 inhibitor inactive.
For COc1ccc(Cl)cc1N=C1NC(=O)CC(C(=O)Nc2ccccc2C(F)(F)F)S1 (stereo not given) the results were FH mod inactive, GALK inh inactive, PTAP-TSG101 blk inactive, B2AR arrestin ag inactive and NTMT1 inhibitor inactive.
O=S(=O)(N=Cc1c(O)ccc2ccccc12)c1cccs1 was read as FH mod inactive and NTMT1 inhibitor inactive.
COc1ccc(CNC(=O)c2nc(Cn3nc(C)c(Br)c3C)no2)cc1OC was read as FH mod inactive, GALK inh inactive, PTAP-TSG101 blk inactive, B2AR arrestin ag inactive and NTMT1 inhibitor 89.1µM.
Screening COc1cc(OC)cc(-c2nc3nc(C)c(CCC(=O)Nc4cc(F)ccc4F)c(C)n3n2)c1 returned FH mod inactive, GALK inh inactive, PTAP-TSG101 blk inactive, B2AR arrestin ag inactive and NTMT1 inhibitor inactive.
For Cc1oc2ncnc(N3CCCCC3)c2c1C(=O)Nc1cccc(Cl)c1C the results were FH mod inactive, GALK inh inactive, PTAP-TSG101 blk inactive, B2AR arrestin ag inactive and NTMT1 inhibitor 89.1µM.
For Cc1oc2ncnc(N3CCCCC3)c2c1C(=O)Nc1cccc(F)c1 the results were FH mod inactive, GALK inh inactive, PTAP-TSG101 blk inactive, B2AR arrestin ag inactive and NTMT1 inhibitor inactive.
`O=c1[nH]cnc2c([C@@H]3N[C@H](CO)[C@@H](O)[C@H]3O)c[nH]c12` gave FH mod inactive and NTMT1 inhibitor inconclusive.
O=c1c2sc3ccccc3c2n(Cc2ccccc2)c(=O)n1Cc1ccccc1 was read as FH mod inactive, GALK inh inactive, PTAP-TSG101 blk inactive, B2AR arrestin ag inactive and NTMT1 inhibitor inactive.
